Reference: PubChem BioAssay (NCATS)
Results filed as inconclusive are left out. Active and inactive are the calls of the source. The call rests on the fitted dose curve; in most records, active means well fitted cell-killing curve with a large enough effect; inconclusive means small, poorly fitted or top-dose-only effect, or effect the other way; inactive means flat fitted curve, though single readings scatter.

What was measured:
Assay in all cases: Primary qHTS to identify gynecologic anti-cancer compounds using libraries of approved drugs and bioactive compounds (AID 1345084); further: nearly all actives have a fitted effect of over 55% in size
C33A = details: Gynecologic cancer cell panel viability, ATPlite luminescence, 48 h; series mostly up to 57.5 µM
Outline: (§1)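 Cell viability after 48 h drug treatment, ATPlite luminescence readout; five doses.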

CAOV3 = details: Gynecologic cancer cell panel viability, ATPlite luminescence, 48 h; series mostly up to 57.5 µM
Outline: as §1

CASKI = details: Gynecologic cancer cell panel viability, ATPlite luminescence, 48 h; series mostly up to 57.5 µM
Outline: as §1

Es-2 = details: Gynecologic cancer cell panel viability, ATPlite luminescence, 48 h; series mostly up to 57.5 µM
Outline: as §1

HeLa = details: Gynecologic cancer cell panel viability, ATPlite luminescence, 48 h; series mostly up to 57.5 µM
Outline: as §1

Hek293T = details: Gynecologic cancer cell panel viability, ATPlite luminescence, 48 h, control line for the selectivity index; series mostly up to 57.5 µM
Outline: as §1

JEG-3 = details: Gynecologic cancer cell panel viability, ATPlite luminescence, 48 h; series mostly up to 57.5 µM
Outline: as §1

OV90 = details: Gynecologic cancer cell panel viability, ATPlite luminescence, 48 h; series mostly up to 57.5 µM
Outline: as §1

PA-1 = details: Gynecologic cancer cell panel viability, ATPlite luminescence, 48 h; series mostly up to 57.5 µM
Outline: as §1

SKOV3 = details: Gynecologic cancer cell panel viability, ATPlite luminescence, 48 h; series mostly up to 57.5 µM
Outline: as §1

Tov-21-G = details: Gynecologic cancer cell panel viability, ATPlite luminescence, 48 h; series mostly up to 57.5 µM
Outline: as §1

Tov112D = details: Gynecologic cancer cell panel viability, ATPlite luminescence, 48 h; series mostly up to 57.5 µM
Outline: as §1

Measured: Potency

CCC(C)(O)C(O)C(=O)OCc1ccc(O[C@@H]2O[C@H](CO)[C@@H](O)[C@H](O)[C@H]2O)cc1 (stereo partly specified)
inactive: C33A | CAOV3 | CASKI | Es-2 | HeLa | Hek293T | JEG-3 | OV90 | PA-1 | SKOV3 | Tov-21-G | Tov112D

C[C@@H]1CC[C@]2(C(=O)O)CC[C@]3(C)C(=CCC4[C@]5(C)C(CC[C@]43C)C(C)(C)[C@@H](O)[C@H](O)[C@@H]5O)C2[C@]1(C)O (stereo partly specified)
inactive: C33A | CAOV3 | CASKI | Es-2 | HeLa | Hek293T | JEG-3 | OV90 | PA-1 | SKOV3 | Tov-21-G | Tov112D

C/C=C1/[C@H](O[C@@H]2O[C@H](CO)[C@@H](O)[C@H](O)[C@H]2O)OC=C(C(=O)OC)[C@H]1CC(=O)O[C@@H]1O[C@H](CO)[C@@H](O)[C@H](O)[C@H]1O
inactive: C33A | CAOV3 | CASKI | Es-2 | HeLa | Hek293T | JEG-3 | OV90 | PA-1 | SKOV3 | Tov-21-G | Tov112D

Cc1cc(O)c(C(C)C)cc1O[C@@H]1O[C@H](CO)[C@@H](O)[C@H](O)[C@H]1O
inactive: C33A | CAOV3 | CASKI | Es-2 | HeLa | Hek293T | JEG-3 | OV90 | PA-1 | SKOV3 | Tov-21-G | Tov112D

CC(=O)OCCC(C)CCC1C(C)(O)CCC2C(C)(C)CCCC21C (stereo unspecified)
inactive: C33A | CAOV3 | CASKI | Es-2 | HeLa | Hek293T | JEG-3 | OV90 | PA-1 | SKOV3 | Tov-21-G | Tov112D

CC1=C2C(=O)O[C@@H](c3ccoc3)[C@]2(C)CCC1
inactive: C33A | CAOV3 | CASKI | Es-2 | HeLa | Hek293T | JEG-3 | OV90 | PA-1 | SKOV3 | Tov-21-G | Tov112D

COc1cc(C(=O)OC[C@H]2O[C@H](O[C@@]3(CO)O[C@@H](CO)[C@H](O)[C@H]3O)[C@H](O)[C@@H](O)[C@@H]2O)ccc1O
inactive: C33A | CAOV3 | CASKI | Es-2 | HeLa | Hek293T | JEG-3 | OV90 | PA-1 | SKOV3 | Tov-21-G | Tov112D

COc1cc(C(O)C(CO)Oc2ccc(CCCO[C@@H]3O[C@@H](C)[C@H](O)[C@@H](O)[C@H]3O)cc2OC)ccc1O (stereo partly specified)
inactive: C33A | CAOV3 | CASKI | Es-2 | HeLa | Hek293T | JEG-3 | OV90 | PA-1 | SKOV3 | Tov-21-G | Tov112D

O=C(CCO[C@@H]1O[C@H](CO)[C@@H](O)[C@H](O)[C@H]1O)c1ccc(O)cc1
inactive: C33A | CAOV3 | CASKI | Es-2 | HeLa | Hek293T | JEG-3 | OV90 | PA-1 | SKOV3 | Tov-21-G | Tov112D

CCOC(=O)c1c(C)nn(-c2cccc([N+](=O)[O-])c2)c1C
inactive: C33A | CAOV3 | CASKI | Es-2 | HeLa | Hek293T | JEG-3 | OV90 | PA-1 | SKOV3 | Tov-21-G | Tov112D

C[C@@H]1CC[C@]2(C)C3(C)CC[C@@]2(OC3=O)[C@@]12C[C@H](c1ccoc1)OC2=O
inactive: C33A | CAOV3 | CASKI | Es-2 | HeLa | Hek293T | JEG-3 | OV90 | PA-1 | SKOV3 | Tov-21-G | Tov112D

COc1cc(C/C(=C/NC(C)=O)N(CC(=O)Cc2ccccc2)C(C)=O)cc2c1OCO2
inactive: C33A | CAOV3 | CASKI | Es-2 | HeLa | Hek293T | JEG-3 | OV90 | PA-1 | SKOV3 | Tov-21-G | Tov112D

CC1=CC(=O)C2C(C)(C)CCCC2(C)C12CCC1(COC(=O)C1)O2 (stereo unspecified)
inactive: C33A | CAOV3 | CASKI | Es-2 | HeLa | Hek293T | JEG-3 | OV90 | PA-1 | SKOV3 | Tov-21-G | Tov112D
